Source: PubChem
Pol kappa inh: qHTS for Inhibitors of Polymerase Kappa; DNA polymerase kappa (Homo sapiens), Q9UBT6; purified Pol kappa, fluorescent DNA synthesis assay, 10 min; Potency, µM (highest dose often 107 µM), for inactives: top-dose activity, negative = inhibition, hits mostly inhibitors; actives 0.53% (n = 400,000); AID 588579, 2011; also: potency is read from the fitted curve at half-maximal effect; % is scaled to controls: 0 for no effect and ±100 for the full control effect
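Readout: fluorescence, taken kinetically at 0 and 10 min. Conditions: 10 nM Pol kappa, 15 min RT compound preincubation, 50 nM substrate final. Controls: enzyme-free buffer wells.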
PI5P4K alpha inh: qHTS for Inhibitors of phosphatidylinositol 5-phosphate 4-kinase (PI5P4K). max response, %. PI5P4Kalpha enzyme, ADP-Glo luminescence, 60 min; hits give low values. actives 1.2% (n = 330,000); active = max response of -50% or lower; inconclusive = between -30% and -50%; inactive = -30% or higher; also: value at the top dose of about 77 µM; % is scaled to controls: 0 for no effect and ±100 for the full control effect
Target sequence (P48426 whole entry, looked up): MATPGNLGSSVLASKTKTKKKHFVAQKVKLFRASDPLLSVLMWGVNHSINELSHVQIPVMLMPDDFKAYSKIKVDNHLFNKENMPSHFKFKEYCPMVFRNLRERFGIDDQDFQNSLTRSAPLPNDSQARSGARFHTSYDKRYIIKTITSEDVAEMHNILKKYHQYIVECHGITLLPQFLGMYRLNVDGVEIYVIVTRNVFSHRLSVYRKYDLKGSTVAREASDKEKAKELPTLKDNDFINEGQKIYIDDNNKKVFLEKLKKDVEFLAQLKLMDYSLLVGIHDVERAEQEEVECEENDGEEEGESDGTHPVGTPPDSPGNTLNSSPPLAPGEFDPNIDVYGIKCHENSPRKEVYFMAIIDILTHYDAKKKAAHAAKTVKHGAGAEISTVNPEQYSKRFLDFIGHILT
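Quantitative HTS of the MLSMR library against PI5P4Kalpha with substrate. ATP added last at 5 microM final; room temperature, 60 minutes. Remaining ATP depleted, ADP converted and read as luminescence.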
POLI inh: qHTS for Inhibitors of Polymerase Iota; DNA polymerase iota (Homo sapiens), Q9UNA4; Pol iota fluorescent replication assay, 10 min; Potency, µM (doses to about 115 µM), for the others: at the highest dose activity, negative = inhibition, actives largely listed as inhibitors; actives 1% (n = 390,000); AID 588590, 2011; also: potency is read from the fitted curve at half-maximal effect
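Pol iota at 10 nM preincubated 15 min with compounds at room temperature; reaction started with fluorescent substrate, 50 nM final. Fluorescence read kinetically at 0 and 10 min; buffer-only wells as negative control.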
WRN helicase inh: qHTS for Inhibitors of WRN Helicase. Bifunctional 3'-5' exonuclease/ATP-dependent helicase WRN (Homo sapiens), Q14191. actives 0.46% (n = 360,000). WRN helicase unwinding, fluorescent forked duplex, kinetic. AID 651768, 2012. Potency, µM (doses to about 114 µM), for the others: at the top dose activity change, negative = inhibition, usual class: inhibitors; also: potency is read from the fitted curve at half-maximal effect; % is scaled to controls: 0 for no effect and ±100 for the full control effect; nearly all actives have a fitted effect of over 55% in size
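Primary qHTS, 1536-well format. 20 nM WRN + compound, 15 min RT; start with 100 nM forked fluorophore/quencher duplex, 2 mM ATP (final); kinetic read ex 525/em 598 nm.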
Pol beta inh: qHTS Assay for Inhibitors of DNA Polymerase Beta; AID 485314, 2010; Pol beta primer extension/strand displacement, fluorescence kinetic; actives 1.3% (n = 340,000); P06746; Potency, µM (titrated, usually from 114 µM), for inactives: top-dose activity change, negative = inhibition, most hits filed as inhibitors; also: potency is read from the fitted curve at half-maximal effect; % is scaled to controls: 0 for no effect and ±100 for the full control effect
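Pol beta (10 nM) and compounds were preincubated 15 min at room temperature, then 50 nM substrate (final) started primer extension/strand displacement. Reads were taken at 0 and 10 min; concentration-response data were fitted to a four-parameter Hill equation.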
POLH inh: qHTS for Inhibitors of Polymerase Eta. DNA polymerase eta (Homo sapiens), Q9Y253. recombinant Pol eta, fluorescent DNA replication assay. Potency, µM (top dose mostly 114 µM), inactives show at the top dose activity change, negative = inhibition, most hits filed as inhibitors. actives 1.2% (n = 390,000); also: potency is read from the fitted curve at half-maximal effect; % is scaled to controls: 0 for no effect and ±100 for the full control effect
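Pol eta (10 nM) was preincubated with compounds for 15 min at room temperature, after which fluorescent replication substrate (50 nM final) was added to start the reaction. Fluorescence was read kinetically at 0 and 10 min.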
TbPGK inh: qHTS for inhibitors of Phosphogylcerate Kinase: Hit Validation Screen | AID 686980, 2013 | Potency, µM (titrated, usually from 57.5 µM), without a hit: at the highest dose activity change, negative = inhibition, hits mostly inhibitors | shares compounds with Pol kappa inh | TbPGK coupled GAPDH assay, Kinase-Glo luminescence | actives 79% (n = 500); also: potency is read from the fitted curve at half-maximal effect; % is scaled to controls: 0 for no effect and ±100 for the full control effect; nearly all actives have a fitted effect of over 65% in size
Pol iota confirm: qHTS for Inhibitors of Polymerase Iota: Confirmatory Assay for Cherry-picked Compounds. actives 77% (n = 1,500). Pol iota primer extension, TAMRA/BHQ fluorescence. Potency, µM, usual class: inhibitors. shares compounds with Pol kappa inh; also: potency is read from the fitted curve at half-maximal effect
An asterisk follows results filed as active; u = inconclusive; x = no result given; [ ] = remark or other dose. Compounds with a hit are over-represented: about 2.8% of the library has one in this group of screens. Unless noted, calls follow the shape of the dose curve; as a rule, active = well fitted curve in the direction sought with a large enough effect; inconclusive = small, poorly fitted or top-dose-only effect, or another doubt; inactive = no such curve, though single readings can be large; an effect the other way counts as inactive or inconclusive.

SMILES	Pol kappa inh	PI5P4K alpha inh	POLI inh	WRN helicase inh	Pol beta inh	POLH inh	Pol iota confirm	others
O=C(Cn1cc(COc2cc(F)cc(F)c2)nn1)c1ccc(O)cc1	0%	-1	8%	-2%	x	-11%	x
COc1ccccc1C(=O)N1CCN(C(=O)[C@H]2O[C@@H](n3ccc(=O)[nH]c3=O)[C@H](O)[C@@H]2O)CC1	x	-4	x	3%	x	x	x
COc1ccc(C)cc1N1CC(C(=O)Nc2ccccc2C(=O)NC2CC2)CC1=O (stereo not drawn)	0%	2	-7%	7%	x	-7%	x
CC(=O)N1CCC(c2nc3ccccc3n2C(C)C(=O)NCc2ccccc2)CC1 (stereo not drawn)	x	-3	x	9%	x	x	x
C[C@@H]1CN([C@@H](C)CO)C(=O)CCCn2cc(nn2)CO[C@H]1CN(C)S(=O)(=O)c1ccc(Cl)cc1	x	6	x	10%	x	-5%	x
CCC1CCc2c(sc(NC(=O)C3CC=CCC3C(=O)O)c2C#N)C1 (stereo not drawn)	-18%	u	-7%	-31%	79µM*	u	x	TbPGK inh=u
O=C(O)/C=C/c1ccc(-c2cccc(C(F)(F)F)c2)o1	-2%[60.1 µM]	-8	-1%	-4%	12%	19%	x
O=C(Nc1ccc(Nc2ccccc2)cc1)c1ccccc1	9%	0	-7%	-14%	x	-15%	x
CCN(CC)C(=O)c1c[nH]c2ccc(S(=O)(=O)Nc3cc(C)cc(C)c3)cc2c1=O	-13%	0	-3%	-7%	0%	u	x
Cc1ccc(F)c(S(=O)(=O)NC(=O)C2(C)CCN2C(=O)Cc2cccs2)c1 (stereo not drawn)	x	2	x	3%	x	x	x
Cc1ccc(-c2nc3ccccc3o2)cc1NC(=S)NC(=O)/C=C/c1ccco1	-18%	u	u	u	40µM*	22µM*	u
O=[N+]([O-])c1cc(Cl)cc(/C=N/Nc2nc3ccccc3s2)c1O	-15%	12	47%	6%[57.1 µM]	u	6%	x
CCN(CC)CCOc1ccc2c(c1)C(=NO)c1cc(OCCN(CC)CC)ccc1-2	u	x	20µM*	35µM*	40µM*	u	75*
S=C(NCCCc1cnc[nH]1)NCCCN(CCc1ccccc1)c1ccc(Br)cn1	-9%	x	-10%	x	x	x	x
Cc1ccc(-c2cc(C(=O)Nc3ccc(S(=O)(=O)N4CC(C)OC(C)C4)cc3)[nH]n2)c(O)c1 (stereo not drawn)	u	-18	40µM*	u	18µM*	-24%	75*
C=C(C)C(=O)Nc1cccc(C2=NOC3(C2)C[C@@H](C(N)=O)N(C(=O)c2cc([N+](=O)[O-])cc([N+](=O)[O-])c2)C3)c1 (stereo partly drawn)	u	-15	u	-21%	14µM*	20µM*	x	TbPGK inh=u
C=C1NN(C)C(=O)N1c1ccc(OC)cc1	-8%	x	42%	x	x	x	x
O=C(O)c1cc(N2C(=O)C=CC2=O)cc(N2C(=O)C=CC2=O)c1	2.2µM*	-78*	1.1µM*	8.9µM*	x	2.2µM*	x	TbPGK inh=u
COc1ccc(C2=CC3=C(Br)C(=O)C(C)(OC(=O)C4CCCC4)C(=O)C3=CO2)cc1 (stereo not drawn)	79µM*	-68*	40µM*	u	35µM*	45µM*	x	TbPGK inh=9.2µM*
COc1ccc(NC(=O)/C(C#N)=C/c2ccc(Br)o2)cc1	79µM*	x	22µM*	u	10µM*	u	u
CCOc1ccccc1/C=C\c1nc(O)c([N+](=O)[O-])c(=O)[nH]1	-16%	u	-17%	-22%[57.1 µM]	-10%	u	x
Cc1nc(-c2ccc(Cl)cc2)sc1CCNC(=O)C(=O)Nc1ccccc1C#N	-3%[60.1 µM]	x	14%	x	-23%	-10%	x
CCCCCCCCCC[n+]1ccc(/C=C/c2c(C)[nH]c3ccccc23)c2ccccc21	u	x	59%	x	x	x	x
O=C(COc1ccccc1)NCC(c1cccs1)S(=O)(=O)c1ccc(Cl)cc1 (stereo not drawn)	-9%[60.1 µM]	x	-4%	x	18µM*	-13%	x	TbPGK inh=u
COc1cc(CC2COC(c3ccc(O)c(OC)c3)C2COC(C)=O)ccc1O (stereo not drawn)	22µM*	-94*	10µM*	50µM*	6.3µM*	3.5µM*	x	TbPGK inh=8.2µM*
SMILES	Pol kappa inh	PI5P4K alpha inh	POLI inh	WRN helicase inh	Pol beta inh	POLH inh	Pol iota confirm	others
COc1ccc(CCn2c(=O)c3cccnc3n(CC(=O)Nc3c(C)cccc3C)c2=O)cc1OC	-4%	x	48%	x	-1%	-15%	x
Cc1ccccc1N1CCN(CCC(=O)Nc2ccc(F)cc2)CC1	-4%	-1	20%	2%	15%	-23%	x
COc1ccccc1CNc1ccnc(-c2ccc3c(c2)OCO3)n1	-11%[60.1 µM]	x	x	x	x	x	x
COc1ccc(/C=C2\SC(=O)N(CCCC(=O)Nc3ccc(C(=O)O)cc3)C2=O)cc1OC	-3%	-9	-4%	-7%	1%	-21%	x
CCCn1c(=O)c2c(C(=O)OCC)cc(-c3ccco3)nc2n(CCC)c1=O	-8%	x	7%	-8%	14%	-8%	x
N/C(=N\OC(=O)c1ccccc1)c1ccccn1	-1%	u	9%	3%	21%	-19%	x	TbPGK inh=10µM*
Cc1cc(=O)oc2cc(OCC(=O)N/N=C/c3ccccc3O)ccc12	-8%	-1	29%	-1%	3.2µM*	18µM*	u
Cc1ccc(CNC(=O)c2nnn(CC(=O)Nc3cc(C)cc(C)c3)c2N)cc1	u	-4	40µM*	-14%[11.6 µM]	u	u	34*
C=C(C)C(=O)Nc1ccc(OC(F)(F)C(F)F)c(NC(=O)C(=C)C)c1	u	7	4%	u	32µM*	18µM*	x	TbPGK inh=6.5µM*
CCOC(=O)C1CCN(C(=O)COC(=O)c2cc([N+](=O)[O-])ccc2N2CCOCC2)CC1	-2%	-5	26%	-1%	x	-13%	x
COc1ccccc1-c1nc(-c2ccccn2)no1	11%	u	-1%	-8%	20%	-15%	x	TbPGK inh=18µM*
COc1ccc(/C=N/N2C(C)CCCC2C)cc1O (stereo not drawn)	-7%	-8	140%	2%	41%	-3%	x
O=c1nc2cccc3c2=c(/c1=C(\O)c1ccccc1)c1ccccc1c3=O	7%[60.1 µM]	-14	45%	-12%[11.6 µM]	10µM*	50µM*	u
